Test results published in the supplement of paper PMC6555819.

Key:
Test in all cases: PBM binding z-score (relative to random genomic background probes); higher = stronger binding; sequences stand for … in GC…GCGATTGACAGCGTAGAATGAAGG
[1] = tested on: PPARg:RXRa DBDmut IVT, anti-RXR (DBD mutation: RXRa K156A/R161A, NR concentration 270 nM, RXRa partner concentration 90 nM)
How it was run: (§1)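 Each nuclear receptor dimer, without ligand, was incubated for 1 h on custom Agilent 4×180K protein-binding microarrays. Binding was detected with antibodies against each partner (one per run), and scanned fluorescence was regression-normalized. The binding z-scores are referenced to random human genomic background probes.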

[2] = tested on: PPARg:RXRa IVT, anti-PPARg (NR concentration 270 nM, RXRa partner concentration 90 nM)
How it was run: as §1

[3] = tested on: PPARg DBDmut:RXRa IVT, anti-PPARg (DBD mutation: PPARg1 K132A/R137A, NR concentration 270 nM, RXRa partner concentration 90 nM)
How it was run: as §1

[4] = tested on: PPARg DBDmut IVT, anti-PPARg (DBD mutation: PPARg1 K132A/R137A, NR concentration 270 nM)
How it was run: as §1

[5] = tested on: PPARg homodimer (NR concentration 180 nM)
How it was run: as §1

[6] = tested on: PXR:RXRa (NR concentration 270 nM, RXRa partner concentration 90 nM)
How it was run: as §1

[7] = tested on: PXR homodimer (NR concentration 270 nM)
How it was run: as §1

[8] = tested on: RARa:RXR (NR concentration 270 nM, RXRa partner concentration 90 nM)
How it was run: as §1

[9] = tested on: RARa homodimer (NR concentration 270 nM)
How it was run: as §1

[10] = tested on: RARb:RXRa (NR concentration 270 nM, RXRa partner concentration 90 nM)
How it was run: as §1

[11] = tested on: RARb homodimer (NR concentration 270 nM)
How it was run: as §1

[12] = tested on: RARg:RXRa (NR concentration 270 nM, RXRa partner concentration 90 nM)
How it was run: as §1

[13] = tested on: RARg homodimer (NR concentration 270 nM)
How it was run: as §1

[14] = tested on: RXRa DBDmut IVT, anti-RXR (DBD mutation: RXRa K156A/R161A, NR concentration 90 nM)
How it was run: as §1

[15] = tested on: RXRa homodimer (NR concentration 180 nM)
How it was run: as §1

[16] = tested on: THRa:RXRa (NR concentration 90 nM, RXRa partner concentration 90 nM)
How it was run: as §1

[17] = tested on: THRa homodimer (NR concentration 90 nM)
How it was run: as §1

[18] = tested on: VDR:RXRa (NR concentration 270 nM, RXRa partner concentration 90 nM)
How it was run: as §1

[19] = tested on: VDR homodimer (NR concentration 270 nM)
How it was run: as §1

| Sequence | PBM binding z-score [1] | PBM binding z-score [2] | PBM binding z-score [3] | PBM binding z-score [4] | PBM binding z-score [5] | PBM binding z-score [6] | PBM binding z-score [7] | PBM binding z-score [8] | PBM binding z-score [9] | PBM binding z-score [10] | PBM binding z-score [11] | PBM binding z-score [12] | PBM binding z-score [13] | PBM binding z-score [14] | PBM binding z-score [15] | PBM binding z-score [16] | PBM binding z-score [17] | PBM binding z-score [18] | PBM binding z-score [19] |
| --- | --- | --- | --- | --- | --- | --- | --- | --- | --- | --- | --- | --- | --- | --- | --- | --- | --- | --- | --- |
| TCGAGTAGGTTACCAATGGGGCATGCAGCTTTCT | 2.81 | 2.63 | -0.851 | -0.804 | 0.0945 | 0.0825 | -0.874 | 0.433 | -0.816 | 0.932 | 0.595 | 1.02 | 0.374 | 0.239 | 0.609 | 0.0319 | -0.807 | -0.0716 | -0.473 |
| CCTTGCAGGCCAATCTGGGTCACTCAAGGCTTGA | 4.87 | 5.67 | 0.0467 | -0.339 | 0.973 | 1.02 | -0.543 | 1.59 | -0.229 | 1.53 | 2.28 | 1.15 | 1.42 | 0.233 | 0.742 | 3.61 | 0.612 | 0.663 | -0.0782 |
| CCTAGCAGGCCTGGGTCACTCAAGCATTTCGCTT | 0.171 | 0.217 | -1.39 | -1.28 | 0.279 | 0.53 | -0.661 | 1.16 | 0.152 | 1.43 | 1.69 | 1.25 | 0.967 | -0.144 | 0.958 | 1.48 | 0.229 | 0.546 | -0.269 |
| TAGCCTAGGTCAGATCGGGCCTGTATACGCTATA | 0.244 | 1.36 | -0.328 | 0.156 | 0.016 | 0.238 | -0.728 | 1.22 | -0.734 | 2.8 | 1.97 | 2.53 | 3.21 | -0.396 | 1.29 | 2.64 | -0.216 | 0.0712 | -0.157 |
| CAAACTAGGTCAAGAGGTCAAAATCCGCTTCCCG | 7.82 | 8.13 | 1.85 | 1.15 | 4.78 | 5.89 | 1.57 | 7.65 | 1.73 | 5.35 | 5.66 | 7.74 | 7.02 | 2.42 | 7.25 | 4.55 | 2.33 | 5.85 | 3.18 |
| AATCAAAGTTCATCTAGGTAACGTAAGATATGCT | 0.153 | 2.87 | 1.79 | 1.11 | 2.75 | 4.95 | 7.06 | 3.24 | 1.38 | 5.22 | 3.95 | 5.18 | 5.7 | 4.69 | 4.44 | 3.23 | 0.0393 | 5.13 | 4.45 |
| ACTCGGAGGACAAAGGTCAGAGCCACGCCAGTGA | 0.449 | 3.88 | 0.243 | 0.0578 | 3.83 | 4.03 | 0.202 | 5.5 | 1.68 | 4.73 | 4.56 | 6.18 | 5.6 | 1.27 | 6.11 | 3.55 | 0.686 | 3.43 | 1.13 |
| GCTAGCGGGCCATTTGGGTCACTCAATGACGGGC | 1.3 | 1.48 | -0.871 | -1.28 | -0.0904 | 0.246 | -0.44 | 0.906 | -1.07 | 1.26 | 1.54 | 0.986 | 1.19 | -0.841 | 0.742 | 1.94 | 0.129 | 0.753 | 0.0296 |
| GCTGCTACGTCAACTGATGGTCAGCTAAAGCTCG | -0.232 | -0.749 | -0.632 | -1.06 | -1.02 | -0.736 | -1.23 | -0.62 | -1.34 | -0.291 | -0.272 | -0.163 | -0.441 | -0.129 | -0.367 | -0.498 | -0.948 | -0.617 | -0.701 |
| CGAACGAGGGCATGAATTGATAGCAAATGCCGAT | 2.65 | 1.53 | 0.103 | -0.47 | 0.00872 | 0.118 | -0.261 | 0.259 | -0.227 | 1.72 | 0.244 | 0.899 | 1.3 | 2.24 | 0.708 | 0.857 | -0.496 | 0.33 | 0.297 |
| CCTATCAGGCCAATCTGGGTCACTCAAGGCTTGA | 4.25 | 5.29 | 0.637 | -0.095 | 1.45 | 1.27 | -0.29 | 2.62 | 0.00198 | 1.75 | 2.48 | 1.44 | 1.71 | 0.421 | 1.14 | 4.02 | 1.16 | 0.878 | -0.0119 |
| CCTCGGAGGACAGAAGGTCAGACCTGTCCGCTTT | 0.156 | 0.0592 | -1.1 | -2.09 | 1.39 | 1.69 | -0.272 | 2.2 | -0.193 | 3.22 | 3.7 | 3.17 | 3.3 | 0.392 | 2.08 | 2.39 | -0.0906 | 1.05 | 0.229 |
| TAGTCTAGGTCATGCGGGCCAGTATAGTGTCGGC | 5.79 | 6.05 | 2.08 | 2.16 | 1.27 | 1.58 | 0.355 | 2.07 | 0.351 | 3.85 | 3.13 | 3.77 | 4.69 | 0.748 | 3.08 | 3.29 | 1.67 | 2.86 | 0.86 |
| GCGACTGGGGCATCAGCAGGTTACCTTAACTTAA | 3.64 | 3.03 | -1.1 | -0.949 | 0.152 | 0.367 | -0.375 | 0.558 | -0.549 | 0.828 | 0.872 | 0.268 | 0.175 | 0.145 | 0.259 | 1.8 | 2.05 | -0.355 | -0.071 |
| CCTACTGGGCCATTAGGTCATTGATATCAACGTT | 5.31 | 5.88 | 0.577 | 0.445 | 1.02 | 1.13 | 0.202 | 1.72 | 0.45 | 2.09 | 2.8 | 2.38 | 2.12 | 0.292 | 1.04 | 2.63 | 2.27 | 1.47 | 1.01 |
